Data taken from PubChem BioAssay (Tox21).
Inconclusive results are not listed. Unmarked numbers belong to inactive results. Activity calls are given as the source filed them. Calls come from the whole dose curve; as a rule, active = well fitted curve in the direction sought with a large enough effect in the repeat runs; inconclusive = weak or mixed curves; inactive = no such curve, though single readings can be large; an effect the other way counts as inactive or inconclusive.

Biological target: Aryl hydrocarbon receptor (Homo sapiens) (UniProt P35869)
Experiment: qHTS assay to identify small molecule that activate the aryl hydrocarbon receptor (AhR) signaling pathway (AID 743085); note: nearly all actives have a fitted effect of over 15% in size;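 for activation: HG2L7.5c1 human HepG2 liver cells with stably integrated DRE-driven firefly reporter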
Details: HepG2 AhR-luc (HG2L7.5c1), luciferase, 24 h; series mostly up to 70.3 µM; activation: at the top concentration
Outline: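 Luminescence (ONE-Glo) from a dioxin-responsive-element luciferase reporter in HG2L7.5c1 HepG2 cells after 24 hr compound exposure at 37C; viability measured by CellTiter-Fluor fluorescence beforehand.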
% is set by controls: 0 for no effect and ±100 for the full control effect; potency is the fitted concentration of half-maximal effect.

Sequence of Aryl hydrocarbon receptor (Homo sapiens) (P35869 whole entry, looked up): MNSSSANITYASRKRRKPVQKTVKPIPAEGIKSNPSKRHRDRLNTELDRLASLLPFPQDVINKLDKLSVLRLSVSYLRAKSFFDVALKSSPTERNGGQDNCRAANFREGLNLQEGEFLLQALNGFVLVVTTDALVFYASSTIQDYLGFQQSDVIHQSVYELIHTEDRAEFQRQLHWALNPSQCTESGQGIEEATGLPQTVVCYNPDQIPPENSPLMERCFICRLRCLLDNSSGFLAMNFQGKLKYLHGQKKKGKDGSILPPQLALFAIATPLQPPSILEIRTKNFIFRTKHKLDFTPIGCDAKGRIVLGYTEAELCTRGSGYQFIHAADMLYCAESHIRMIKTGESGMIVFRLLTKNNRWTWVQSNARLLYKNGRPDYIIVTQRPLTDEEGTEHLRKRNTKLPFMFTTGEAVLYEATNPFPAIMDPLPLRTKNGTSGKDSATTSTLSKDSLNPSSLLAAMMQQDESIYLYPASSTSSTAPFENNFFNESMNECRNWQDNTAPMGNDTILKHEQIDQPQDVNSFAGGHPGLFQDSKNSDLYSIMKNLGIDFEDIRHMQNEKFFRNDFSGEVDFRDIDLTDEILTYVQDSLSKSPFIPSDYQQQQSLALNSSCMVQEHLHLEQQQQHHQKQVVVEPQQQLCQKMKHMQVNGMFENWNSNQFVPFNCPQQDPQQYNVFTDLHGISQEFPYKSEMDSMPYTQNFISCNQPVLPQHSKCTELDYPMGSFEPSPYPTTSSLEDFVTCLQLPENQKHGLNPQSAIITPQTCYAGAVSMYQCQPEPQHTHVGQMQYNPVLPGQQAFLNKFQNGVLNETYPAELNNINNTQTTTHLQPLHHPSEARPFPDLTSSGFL

Row | SMILES | activation [%] | Potency
1 | OCCN(CCO)c1nc(N2CCCCC2)c2nc(N(CCO)CCO)nc(N3CCCCC3)c2n1 | -0.288 | 
2 | CN1CCC(Nc2ncc3ncnc(Nc4ccc(F)c(Cl)c4)c3n2)CC1 |  | 13.3 µM (active)
3 | Cc1cccc2c1cc1ccc3cccc4ccc2c1c34 |  | 0.558 µM (active)
4 | OCCN1CCN(CC/C=C2/c3ccccc3Sc3ccc(C(F)(F)F)cc32)CC1 | 3.85 | 

Test system: not listed separately
Experiment: qHTS assay to identify small molecule that activate the aryl hydrocarbon receptor (AhR) signaling pathway - cell viability counter screen (AID 743086); note: nearly all actives have a fitted effect of over 45% in size;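 for viability change, negative = cytotoxic: HepG2 liver cells carrying the AhR DRE luciferase reporter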
Details: HepG2-AhR-luc viability, CellTiter-Fluor, 24 h; series mostly up to 70.3 µM; viability change, negative = cytotoxic: at the top concentration
Outline: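 HepG2-AhR-luc (HG2L7.5c1) cells, 4000/well, treated 24 h at 37 C with compound; viability measured as CellTiter-Fluor fluorescence after 30 min in the same wells as the luciferase read.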

Row | SMILES | Potency | viability change, negative = cytotoxic
5 | CCCCCCCCOC(=O)c1ccc(O)cc1 | inactive | 
6 | COc1cccc(N)c1 |  | 12% [at 95 µM]
7 | O=[N+]([O-])c1cc([N+](=O)[O-])c2ccc(S(=O)(=O)O)cc2c1O | 24.2 µM (active) | 
8 | Cc1[nH]nc2c1N=C(c1ccccc1Cl)c1cc([N+](=O)[O-])ccc1N2 | 48.6 µM (active) | 
9 | CCCCCCCCNC(C)C(O)c1ccc(SC(C)C)cc1 (stereo unspecified) | 23.7 µM (active) | 
10 | CCCCC(CC)COC(=O)c1ccccc1C(=O)O (stereo unspecified) |  | 4.52% [at 95 µM]
11 | O=C(Oc1ccccc1)c1ccccc1C(=O)Oc1ccccc1 |  | -0.818%
